A short description of the experiment: High-throughput drug toxicity screening in the BPDCN cell line Cal-1 (AID 1224825). Particulars: Cal-1 BPDCN cell viability, qHTS; at 45.8 µM (top of the series) unless noted. The gist of the method:
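Exponentially growing Cal-1 cells, 500 per well in phenol red-free RPMI with 10% FBS, were exposed to compounds for 48 h at 37 °C, 5% CO2. Viability was read by CellTiter-Glo luminescence and normalised to DMSO (100%) and 9.2 uM bortezomib (0%).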
Background: Quantitative high-throughput screening tests each substance at several concentrations.
On to `NC(=NCCCCCCN=C(N)N=C(N)Nc1ccc(Cl)cc1)N=C(N)Nc1ccc(Cl)cc1`, for which the viability (% of control) worked out at 2.49%.

As for `C=C(C)[C@@H]1CC[C@]2(C)CC[C@]3(C)[C@H](CC[C@@H]4[C@@]5(C)CC[C@H](O)C(C)(C)[C@H]5CC[C@]43C)[C@@H]12`, the viability (% of control) was found to be 121%.

For the molecule `O=C1NC(O)CCN1[C@@H]1O[C@H](CO)[C@H](O)[C@H]1O` (some centres not stated), the viability (% of control) was found to be 115%.

For `NS(=O)(=O)OC[C@@H]1C[C@@H](n2ccc3c(N[C@H]4CCc5ccccc54)ncnc32)C[C@H]1O`, the viability (% of control) was 2.9%.

With `Cc1cc(-c2nnc3n2CCCCC3)c(C)n1-c1ccccc1`, the viability (% of control) was determined as 98.4%.

On to `NC(=O)Nc1sc(-c2ccc(F)cc2)cc1C(N)=O`, for which the viability (% of control) worked out at 3.13%.

Consider `C=C1CCC2[C@](C)(CO)C(O)CC[C@]2(C)C1CC=C1C(=O)OCC1O` (some centres not stated), for which the viability (% of control) was 110% [at 92.2 µM].

Take `CC[C@H]1OC(=O)[C@H](C)[C@@H](O[C@H]2C[C@@](C)(OC)[C@@H](O)[C@H](C)O2)[C@H](C)[C@@H](O[C@@H]2O[C@H](C)C[C@H](N(C)C)[C@@H]2O)[C@](C)(OC)C[C@@H](C)C(=O)[C@H](C)[C@@H](O)[C@]1(C)O`: the viability (% of control) was found to be 108%.

As for `Cc1ccc2nc(NCCN)c3ncc(C)n3c2c1`, the viability (% of control) turned out to be 3.39%.

For the molecule `CCc1cc(C(C)=NOCc2ccc(C3CCCCC3)c(C(F)(F)F)c2)ccc1CN1CC(C(=O)O)C1`, the viability (% of control) was determined as 19.7%.

Turning to `COc1cc(C(=O)NC2CCN(C)CC2)ccc1Nc1ncc2c(n1)N(C1CCCC1)CCC(=O)N2C(C)C`, the viability (% of control) amounted to 2.49%.

Take `CC(C=CC=C(C)C=CC1=C(C)CCCC1(C)C)=CC=CC=C(C)C=CC=C(C)C=CC1=C(C)CCCC1(C)C`: the viability (% of control) was determined as 10%.

The values are drawn from PubChem BioAssay (NCATS).
